# Inconclusive results are not listed. Where a call stands in place of a potency, no number is given. The source made the active and inactive calls. Calls follow the shape of the dose curve; as a rule, active = well fitted activation curve with a large enough effect; inconclusive = small, poorly fitted or top-dose-only effect; inactive = flat fitted curve, though single readings scatter.
# Biological target: Relaxin receptor 2 (Homo sapiens) (UniProt Q8WXD0)
# Assay: qHTS Assay for Agonists of the Relaxin Receptor RXFP1: RXFP2 Hit Validation; also: nearly all actives have a fitted effect of over 65% in size
# Details: HEK293 RXFP2 cAMP TR-FRET, 30 min; series mostly up to 115 µM
# Text: NIH Chemical Genomics Center [NCGC] NIH Molecular Libraries Probe Production Centers Network [MLPCN] MLPCN Grant: R03 MH085705-01A1 Assay Submitter (PI): Alexander Agoulnik NCGC Assay Overview: The relaxin hormone is involved in the variety of biological functions in normal tissues and diseases. The role of relaxin is well-established in female reproduction and parturition, mammary gland and endometrial development, maintenance of myometrial quiescence during pregnancy. Relaxin signaling through its G protein-coupled receptor (GPCR) RXFP1 results in ECM remodeling through regulation of collagen deposition, cell invasiveness, proliferation and overall tissue homeostasis. […] Recombinant human relaxin (rhRlx) is currently being tested in clinical trials as a protective agent in congestive heart failure, in treating severe preeclampsia, and as an anti-fibrotic agent in systemic sclerosis. Upon relaxin binding RXFP1 activation leads to the activation of adenylate cyclase (AC) via Gs. cAMP will activate PKA, which phosphorylates many signaling proteins. Thus, detection of cAMP increase is an easy and reliable indication of relaxin receptor activation. To screen for agonists of the relaxin receptor, a HEK293T cell line stably transfected with RXFP1 was used. RXFP1 activation was assayed by changes in cAMP levels as detected with a time-resolved fluorescence energy transfer (TR-FRET) cAMP detection kit. This assay measures activation of a cell expressing RXFP2, another GPCR targeted by relaxin, to determine the selectivity of compounds for RXFP1.
# NCGC Assay Protocol Summary: This is a cell-based assay for cAMP second messenger response to screen for agonists of the RXFP2 receptor. The assay was conducted in the presence of a PDE4 inhibitor (Ro 20174). The cells were lysed and the cAMP levels were measured with a TR-FRET cAMP kit. Presence of cAMP in the cell lysate disrupts binding between the cryptate-labeled anti-cAMP and d2-labeled cAMP pair, leading to a decrease in the TR-FRET signal. Data were normalized to the controls for basal activity (buffer only) and 100% activity (29 nM porcine relaxin). The EC50 values were determined from concentration-response data modeled with the standard Hill equation 1536-well assay protocol for the HEK293 RXFP2 cAMP assay: (1) Add 3 ul HEK293 RXFP2 cell culture. 2000 cells/well in DMEM/F12, 10% FBS, 1x Pen/Strep (dispensed offline with MultiDrop Combi). (2) Incubate 16-24 hr at 37C, 5% CO2. (3) Add 1 ul 400uM Ro20174 in DPBS, 0.05% BSA, 0.005% Tween 20. (3) Add 23 nl compounds in DMSO solution. Final concentration was 0.5 - 58 uM. (4) Incubate 30 min at 37C, 5% CO2. (5) Add 1 ul cAMP-d2 in lysis buffer (HTRF cAMP HiRange kit, CisBio). (6) Add 1 ul anti-cAMP antibody-cryptate in lysis buffer (HTRF cAMP HiRange kit, CisBio). (7) Incubate 30 min at room temperature. […] Keywords: relaxin, RXFP1, RXFP2, G-protein coupled receptor, cAMP, agonist, high throughput screening, MLSMR, MLSCN, NIH Roadmap, qHTS and NCGC
# Potency is read from the fitted curve at half-maximal effect.
# Chain of Relaxin receptor 2 (Homo sapiens) (Q8WXD0 whole entry, looked up): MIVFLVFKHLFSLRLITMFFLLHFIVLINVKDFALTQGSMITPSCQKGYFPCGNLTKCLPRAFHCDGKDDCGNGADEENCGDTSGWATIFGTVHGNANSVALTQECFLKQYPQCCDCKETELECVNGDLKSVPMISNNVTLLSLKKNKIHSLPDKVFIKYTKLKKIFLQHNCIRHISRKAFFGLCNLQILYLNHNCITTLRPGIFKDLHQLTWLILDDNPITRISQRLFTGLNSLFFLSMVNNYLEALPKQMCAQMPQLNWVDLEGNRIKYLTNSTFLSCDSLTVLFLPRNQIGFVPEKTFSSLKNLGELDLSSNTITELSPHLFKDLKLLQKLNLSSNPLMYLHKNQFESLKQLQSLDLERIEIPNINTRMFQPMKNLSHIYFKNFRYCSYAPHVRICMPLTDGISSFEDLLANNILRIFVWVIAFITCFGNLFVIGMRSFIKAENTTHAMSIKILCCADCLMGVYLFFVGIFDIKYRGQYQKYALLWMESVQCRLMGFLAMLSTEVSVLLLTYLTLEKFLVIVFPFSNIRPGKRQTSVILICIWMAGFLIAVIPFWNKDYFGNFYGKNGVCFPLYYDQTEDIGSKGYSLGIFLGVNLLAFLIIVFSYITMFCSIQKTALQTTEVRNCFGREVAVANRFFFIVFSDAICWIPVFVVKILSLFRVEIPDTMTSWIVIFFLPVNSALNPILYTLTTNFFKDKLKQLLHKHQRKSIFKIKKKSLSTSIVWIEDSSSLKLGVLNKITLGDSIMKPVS
row,SMILES,Potency
1,C=CCNc1ncnc2c1ncn2C1OC(CO)C(O)C1O (stereo not given),inactive
2,CCN(CC)CCCN1C=C2C(=O)C(C)(OC(=O)C3CCCC3)C(=O)C=C2C=C1c1ccsc1 (stereo not given),inactive
3,CCCC(=O)Nc1ncnc2c1ncn2[C@@H]1O[C@@H]2COP(=O)(O)O[C@H]2[C@H]1OC(=O)CCC,1.38 µM (active)
4,COc1ccc(CNC(=O)CN2C(=O)NC(C)(c3cccc(Br)c3)C2=O)cc1 (stereo not given),inactive
5,c1ccc(-c2nnc(-c3ccccn3)c(-c3ccccn3)n2)nc1,inactive
6,Cc1cccc(NC(=O)c2ccccc2NC(=O)C2CCCCC2)c1C,inactive
7,Cc1ccccc1NC(=O)c1ccccc1NC(=O)c1ccco1,inactive
8,C=CCNC(=O)NC(=O)COC(=O)c1nc2nccc(C)n2n1,34.6 µM (active)
9,O=C(O)CCSc1ccc2ccccc2n1,19.4 µM (active)
10,CC(=O)Nc1ccc(S(=O)(=O)NCc2cc(=O)n(C)c(=O)n2C)cc1,30.9 µM (active)
11,CCOC(=O)CSc1nc(=O)n2cc(C)ccc2n1,inactive
12,O=C(Nc1ccccc1C(=O)N1CCCCC1)c1ccco1,inactive
13,Cn1c(=O)c2c(ncn2CC(=O)N/N=C/c2cn[nH]c2-c2ccc(F)cc2)n(C)c1=O,21.8 µM (active)
14,Cn1c(=O)c2sccc2n2c(CCCC(=O)NCCc3ccc(S(N)(=O)=O)cc3)nnc12,43.6 µM (active)
15,O=C(CN1C(=O)c2cccc3cccc(c23)C1=O)NCCN1CCOCC1,inactive
16,CCN(c1ccccc1)S(=O)(=O)c1ccc(OC)c(NC(=O)C2CC(=O)N(Cc3ccccc3)C2)c1 (stereo not given),inactive
17,O=C(O)CCNc1ccc(NCCC(=O)O)c2c1C(=O)c1ccccc1C2=O,inactive
18,CCOP1(=O)OCC2OC(n3cnc4c(N)ncnc43)C(O)C2O1 (stereo not given),7.76 µM (active)
19,CCN1CCN(C(=O)CCc2nnc3ccc(N4CCC5(CC4)OCCO5)nn23)CC1,38.9 µM (active)
20,COc1ccc(CCn2c(=N)c(C(=O)NCC3CCCO3)cc3c(=O)n4cccc(C)c4nc32)cc1 (stereo not given),inactive

row,SMILES,Potency
1,O=c1oc2cc(O)c(Cl)cc2c2ccccc12,6.9 µM (active)
2,CCN(CC)S(=O)(=O)c1ccc2c(c1)N(CC(=O)NCc1ccccn1)C(=O)CO2,34.6 µM (active)
3,CC1CCN(S(=O)(=O)c2ccc3nc(N4CCN(c5ccccc5)CC4)ccc3c2)CC1,15.4 µM (active)
4,O=C(Nc1ccccc1C(=O)NCCN1CCOCC1)c1ccco1,inactive
5,COc1ccc(/C=C2/SC(=O)N(CCC(=O)Nc3ccc(C)cc3)C2=O)cc1OC,inactive
6,CC(=O)c1sc(NC(=O)C(C)C)nc1C,15.4 µM (active)
7,Nc1c(S(=O)(=O)O)cc(NC(=O)c2ccccc2)c2c1C(=O)c1ccccc1C2=O,inactive
8,CC(C)(C)C(=O)Nc1ccccc1C(=O)NCc1ccco1,inactive
9,O=S(=O)(c1cccc(-c2cn3cccnc3n2)c1)N1CCOCC1,34.6 µM (active)
10,COCCNC(=O)NC(=O)COC(=O)C12CC3CC(CC(NC(C)=O)(C3)C1)C2,inactive
11,CC1CCCCN1C(=O)c1ccccc1NC(=O)c1ccco1 (stereo not given),inactive
12,Cc1cc(C)n(C(=O)CCCn2cc([N+](=O)[O-])cn2)n1,inactive
13,O=C(O)CNC(=O)c1ccccc1NC(=O)c1ccco1,inactive
14,O=C(Oc1ccccc1)Oc1ccc2c(c1)oc(=O)c1ccccc12,19.4 µM (active)
15,COc1ccc(CN2C(=O)c3cccnc3C2=O)cc1S(=O)(=O)NC1CCCCC1,34.6 µM (active)
16,C=CCOc1c(Cl)cc(CNc2ccc(N(C)C)cc2)cc1OC,inactive
17,CCN(CC)S(=O)(=O)c1ccc(C(=O)NCCN2C(=O)S/C(=C\c3cccnc3)C2=O)cc1,13.8 µM (active)
18,COc1ccc(OC)c(CNC(=O)C2CCN(C(=O)N(C)C)CC2)c1,inactive
19,Cc1cc(C)nc(NS(=O)(=O)c2ccc(N3C(=O)c4ccccc4C3=O)cc2)n1,29.8 µM (active)
20,Cc1cccc2cc(C#N)c(SCC(=O)NCc3cccs3)nc12,19.4 µM (active)

# Source: PubChem BioAssay AID489043 (National Center for Advancing Translational Sciences (NCATS), 2010)
